The structures appear in SMILES notation. The panel holds about 83,000 compounds, 20% with a hit somewhere; the sample as a whole holds those more often.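 Interpretation: 100, growth as untreated; towards 0, rising growth inhibition; 0, no net growth; 0 to -100, cell death. Compounds scoring below 10 were considered active.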 A number with no mark means an inactive call. The source made the active and inactive calls.

Some test systems named below: HCT-15 colon; HT29 colon; SNB-75 CNS; SNB-19 CNS; U251 CNS; PC-3 prostate; SK-MEL-5 melanoma; UACC-62 melanoma; LOX IMVI melanoma; SK-MEL-28 melanoma.
What all share (assay): NCI-60 one-dose screen, 48 h (100 = growth as untreated, 0 = no growth, -100 = all killed)
What all share (settings): 10 µM unless noted

On to `Cc1ccc(OCCn2c(C)nn(-c3ccc(Cl)cc3)c2=O)cc1`, for which the growth in the test with HCT-15 colon was 111%; with HT29 colon, 119%; in the test on SNB-75 CNS it was 82.6%; with SNB-19 CNS, 109%; with U251 CNS it was 101%; with PC-3 prostate, 92.4%. Moreover, the growth in the test with SK-MEL-5 melanoma was 109%; in the test with UACC-62 melanoma it was 103%; with LOX IMVI melanoma it was 96.3%; in the test on SK-MEL-28 melanoma it was 101%.

Take `COc1ccc(/C=C/C(=O)c2cccc(B(O)O)c2)cc1O`: the growth is 12% with HCT-15 colon; 69.5% in the test with HT29 colon; 9.35% (active) in the test on SNB-75 CNS; 59.5% in the test with SNB-19 CNS; 44.2% in the test with U251 CNS; 59.9% in the test on PC-3 prostate. Further, the growth in the test with SK-MEL-5 melanoma was 81.7%; in the test with UACC-62 melanoma, 33.7%; with LOX IMVI melanoma, 13.8%; in the test with SK-MEL-28 melanoma, 79.2%.

`COc1ccc(C2CC(c3cccs3)=NN2c2ccc(S(=O)(=O)NC(=O)Nc3ccc(C)cc3)cc2)cc1` (stereo not given): the growth in the test with HCT-15 colon is 99.3%; in the test on HT29 colon, 128%; with SNB-75 CNS it was 93.7%; in the test with SNB-19 CNS it was 108%; with U251 CNS, 94.1%; in the test with PC-3 prostate, 86.3%. The growth was 61.4% in the test on SK-MEL-5 melanoma, 38.1% in the test on UACC-62 melanoma, 99.7% in the test on LOX IMVI melanoma and 47.8% with SK-MEL-28 melanoma.

As to `CCN(C(=O)c1cc2ccccc2[nH]1)[C@H]1CCC[C@@H](NCc2ccc(OC)cc2)C1`, the growth in the test on HCT-15 colon is 81%; in the test on HT29 colon, 76.2%; in the test on SNB-75 CNS, 80.6%; in the test on SNB-19 CNS it was 91.3%; with U251 CNS, 101%; in the test on PC-3 prostate it was 88.5%. In addition, the growth was 91.2% in the test with SK-MEL-5 melanoma, 95.6% with UACC-62 melanoma, 89% in the test on LOX IMVI melanoma and 98.3% in the test with SK-MEL-28 melanoma.

For the compound `CCCCC[C@@H]1Cc2cc(O)c(C(=O)O)c3c2[C@H](C[C@@]2(CCCO2)O3)O1`, the growth with HCT-15 colon was 112%; in the test on HT29 colon, 113%; with SNB-75 CNS, 98.1%; in the test on SNB-19 CNS, 107%; in the test on U251 CNS, 105%; in the test with PC-3 prostate, 101%. For the same compound, the growth is 111% with SK-MEL-5 melanoma, 110% in the test on UACC-62 melanoma, 93.6% in the test on LOX IMVI melanoma and 109% with SK-MEL-28 melanoma.

`COc1ncc(-c2ccc3ncnc(Nc4cccc(Cl)c4)c3c2)cc1NS(=O)(=O)CCN1CCOCC1`: the growth in the test on HCT-15 colon was 6.62% (active); in the test on HT29 colon, 10.1%; with SNB-75 CNS it was -19.2% (active); with SNB-19 CNS it was 21.2%; with U251 CNS, 28.3%; in the test with PC-3 prostate, 12.4%. The growth is -19.6% (active) in the test with SK-MEL-5 melanoma, -21.4% (active) with UACC-62 melanoma, 1.29% (active) with LOX IMVI melanoma and -4.89% (active) in the test on SK-MEL-28 melanoma.

For `COc1cccc(-c2nc3sccn3c2-c2ccnc(NCCCNS(=O)(=O)c3ccccc3)n2)c1`, the growth was 29.7% in the test on HCT-15 colon; 29.4% with HT29 colon; 92.6% with SNB-75 CNS; 95.5% in the test with SNB-19 CNS; 71% with U251 CNS; 61.6% in the test on PC-3 prostate. Further, the growth was 9.71% (active) with SK-MEL-5 melanoma, 14.2% with UACC-62 melanoma, 28.9% with LOX IMVI melanoma and 43.4% in the test with SK-MEL-28 melanoma.

On to `O=S(=O)(O)CCl`, for which the growth was 96.3% in the test on HCT-15 colon; 95.9% in the test on HT29 colon; 86.1% with SNB-75 CNS; 106% with SNB-19 CNS; 97.1% in the test on U251 CNS; 91.6% in the test with PC-3 prostate. Besides, the growth with SK-MEL-5 melanoma was 103%; with UACC-62 melanoma, 100%; with LOX IMVI melanoma it was 86.8%; in the test with SK-MEL-28 melanoma, 102%.

Take `COc1ccc(/C=c2\sc3n(c2=O)C2C(NN=3)N(C)C(=O)N2C)cc1` (stereo not given): the growth in the test on HCT-15 colon was 28.5%; in the test on HT29 colon, 8.76% (active); in the test on SNB-75 CNS it was -20.5% (active); in the test with SNB-19 CNS, 33.9%; in the test on U251 CNS, 29.3%; with PC-3 prostate it was 25.4%. Also, the growth in the test with SK-MEL-5 melanoma was 6.02% (active); in the test on UACC-62 melanoma, 41.9%; in the test with LOX IMVI melanoma it was 44.3%; in the test with SK-MEL-28 melanoma, 54.7%.

Take `O=C(/C=C/CN1CCCCC1)Nc1cc2c(Nc3ccc(F)c(Cl)c3F)ncnc2cc1OCCOC(F)F`: the growth was 7.81% (active) in the test on HCT-15 colon; 2.26% (active) in the test with HT29 colon; -12.1% (active) in the test on SNB-75 CNS; 40.9% in the test on SNB-19 CNS; 31.1% in the test with U251 CNS; 1.81% (active) in the test on PC-3 prostate. Besides, the growth is 25.3% in the test on SK-MEL-5 melanoma, 34.1% with UACC-62 melanoma, 12.5% in the test on LOX IMVI melanoma and 48.6% in the test on SK-MEL-28 melanoma.

For the compound `COc1ccc(/C(=N\O)c2cc(OC)c(OC)c(OC)c2)c(OC)c1N`, the growth with HCT-15 colon was 11.3%; with HT29 colon, 4.28% (active); with SNB-75 CNS, -8.55% (active); with SNB-19 CNS, 32.8%; in the test with U251 CNS, 18.3%; in the test on PC-3 prostate, 20.9%. Besides, the growth in the test with SK-MEL-5 melanoma was 11.3%; in the test with UACC-62 melanoma it was 30%; in the test on LOX IMVI melanoma, 42.5%; in the test on SK-MEL-28 melanoma it was 59.3%.

With `COc1ccc(/C=C2\C(=O)N(C(=O)c3csc(NC(C)=O)n3)N=C2C)cc1`, the growth in the test with HCT-15 colon is 103%; in the test on HT29 colon it was 98.9%; with SNB-75 CNS it was 86.5%; in the test on SNB-19 CNS, 102%; in the test with U251 CNS, 101%; in the test on PC-3 prostate, 98.9%. Moreover, the growth was 107% with SK-MEL-5 melanoma, 108% in the test on UACC-62 melanoma, 96% with LOX IMVI melanoma and 110% in the test on SK-MEL-28 melanoma.

As for `CC(Br)C(O)c1cc2c(cc1Br)OCO2` (stereo not given), the growth in the test on HCT-15 colon is 102%; in the test with HT29 colon it was 114%; in the test with SNB-75 CNS, 88%; in the test on SNB-19 CNS, 112%; in the test on U251 CNS, 102%; in the test with PC-3 prostate, 98.6%. Moreover, the growth with SK-MEL-5 melanoma was 102%; in the test on UACC-62 melanoma, 98.9%; in the test on LOX IMVI melanoma it was 93.2%; with SK-MEL-28 melanoma, 108%.
